Results reported in PubChem BioAssay AID504406 (Broad Institute, 2011).
In all, about 320,000 compounds went through this assay and about 190 (0.059%) were called active. What follows is part of a selection rich in actives, with near analogues and random picks from the rest. Unmarked numbers belong to inactive results. No stated cut-off is given here; in the data, active means inhibition above about 10% (passing the limit was not always enough); inconclusive means no clear call, values can overlap the other calls.

Molecular target: UDP-galactopyranose mutase (Mycobacterium tuberculosis (strain ATCC 25618 / H37Rv)) (UniProt P9WIQ1)
Sequence (P9WIQ1 whole entry, looked up): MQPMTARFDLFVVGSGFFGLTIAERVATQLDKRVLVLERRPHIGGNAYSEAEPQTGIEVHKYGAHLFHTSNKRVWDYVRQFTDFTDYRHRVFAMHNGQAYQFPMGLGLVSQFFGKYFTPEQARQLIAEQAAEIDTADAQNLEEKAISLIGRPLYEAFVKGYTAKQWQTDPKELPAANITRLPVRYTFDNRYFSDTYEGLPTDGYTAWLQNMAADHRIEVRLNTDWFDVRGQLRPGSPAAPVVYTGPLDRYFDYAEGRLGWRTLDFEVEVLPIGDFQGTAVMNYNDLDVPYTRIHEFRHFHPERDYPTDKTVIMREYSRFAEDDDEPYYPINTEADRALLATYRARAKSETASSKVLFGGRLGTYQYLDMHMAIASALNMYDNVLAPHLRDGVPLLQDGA
Experiment: blockers of Mtb UDP-galactopyranose mutase – biochemical, fluorescence polarization, single point, primary screen (AID 504406)
Conditions: purified UGM, fluorescence polarization probe displacement; at 10 µM; stronger effect = higher value

Structure (SMILES)	inhibition
COCCCNC(=O)CC1C[C@H](C(=O)N2CCCCC2)[C@@]2(CCc3ccccc3)c3[nH]c4ccccc4c3CCN2C1=O (stereo partly specified)	-1.3%
CC(=O)c1nn(-c2cccc(Br)c2)cc1C(=O)c1cccc2ccccc12	2.24%
NC(=O)C1CC=CCC1C(=O)OCC(Cl)=C(Cl)Cl (stereo unspecified)	-1.58%
COc1ccccc1CNC(=O)c1ccc(N(C)S(=O)(=O)c2ccc(C)cc2)cc1	-1.48%
COc1ccc(C(O)(C2CCCCC2)C(CN2CCCC2)c2ccccc2)cc1 (stereo unspecified)	1.17%
COc1ccc(/C=C(/NC(=O)c2ccco2)C(=O)Nc2ccc(C(C)=O)cc2)cc1	0.676%
COc1ccc(N(C(=O)c2ccc(C)cc2)S(=O)(=O)c2cccs2)cc1	0.9%
COc1ccc(-c2cc(C(=O)N3CCN(c4ccc(F)cc4)CC3)no2)cc1	0.979%
CC(=O)C1=C(O)C(=O)N(c2ccc(S(N)(=O)=O)cc2)C1c1ccccc1F (stereo unspecified)	3.63%
COc1ccccc1/C=C/C(=O)OCC(=O)NC1CCCCCC1	-0.893%
Cc1cc(C(C)(C)C)cc(S(=O)(=O)Nc2ccc(C(=O)O)cc2)c1C	20% (active)
COc1ccc(/C=C/C(=O)OCC(=O)NC2CCCCCC2)cc1OC	29.9% (active)
CCN(C(=O)CSc1cccc[n+]1[O-])c1ccccc1	1.75%
Cc1ccc(S(=O)(=O)NC2CCCCCC2)cc1C(N)=O	1.67%
O=C1CCC(Cc2ccccc2)N1 (stereo unspecified)	1.36%
O=C(O)c1ccc(F)c(S(=O)(=O)Nc2ccccc2)c1	2.67%
C#CCNC(=O)[C@H](Cc1ccc(C(=O)c2ccccc2)cc1)NC(=O)OC(C)(C)C	-0.186%
Cc1cc(NC(=O)CCS(=O)(=O)c2ccc(F)cc2)no1	1.59%
CSCCC(NS(=O)(=O)c1ccc2c(c1)oc(=O)n2C)C(=O)NCc1ccccc1 (stereo unspecified)	7.62%
Nc1ccc2nc3c(=O)[nH]c(=S)[nH]c3nc2c1	15.2% (active)
O=C(NNC1=NCCC1)c1cccc(S(=O)(=O)N2CCCCC2)c1	2.86%
CCSC1(SCC)N=C(N)C2(C#N)C(c3ccccc3)NC(C)=CC12C#N (stereo unspecified)	0.444%
COC(=O)C[n+]1cccc2ccccc21	13.9% (active)

Structure (SMILES)	inhibition
COc1ccc(N2CCN(S(=O)(=O)c3cc(Br)cnc3N)CC2)cc1	1.41%
COCCn1c(SCc2nc3cc(OC)c(OC)cc3c(=O)[nH]2)nnc1-c1ccncc1	0.376%
CCc1ccc2c(c1)C1(NN=C(c3ccccc3)S1)C(=O)N2 (stereo unspecified)	1.69%
Cn1c(=O)c2c(nc(OCc3cccnc3)n2Cc2ccccc2)n(C)c1=O	7.96%
Cc1cc(C(=O)OCC(=O)Nc2ccc(F)c(F)c2)c(C)o1	-0.0838%
Clc1ccc(-c2cc(C3CCNCC3)[nH]n2)c(Cl)c1	1.34%
CCN(CC)S(=O)(=O)c1ccc(N2CCCC2)c(NS(=O)(=O)c2cccs2)c1	-0.858%
C/C=C/c1ccc(OCC(O)CN2CCCCCCC2)c(OC)c1 (stereo unspecified)	-2.18%
CCn1c(SCC(=O)Nc2sc(C)c(C)c2C#N)nnc1C1CC1	2.46%
Cc1nnc(Nc2ccccc2F)s1	-1.25%
COc1ccc(C(C)NC(=O)C23CC4CC(CC(C4)C2)C3)cc1 (stereo unspecified)	0.347%
O=C(Cc1cccs1)NCc1cccc(C(F)(F)F)c1	0.316%
CC(C)(C)c1cc[n+](-c2[nH]c(=O)sc2/C=N/N=C(\[O-])c2ccccc2)cc1	0.838%
CCOC(CNC(=O)C1CCN(S(=O)(=O)c2ccc3nc4c(c(C(=O)O)c3c2)CC(C)CC4)CC1)OCC (stereo unspecified)	-0.608%
O=C(O)CCS(=O)(=O)c1ccc(-c2ccccc2)cc1	0.58%
O=C(NCc1nnc(SCC(=O)N2CCCc3ccccc32)o1)c1ccccc1F	-0.239%
CC(C(=O)O)N1C(=O)c2cccc3cccc1c23 (stereo unspecified)	3.93%
Cc1nn(C)cc1N1C(=O)c2cccc3c(N)ccc(c23)C1=O	31.9% (active)
O=C(O)C1CC=CCC1C(=O)NCCc1ccccc1 (stereo unspecified)	-0.437%
N#CC1=C(N)C(C#N)(C#N)[C@H](c2ccsc2)[C@H]2COCC=C12	0.548%
O=C(CCCN1C(=O)c2ccccc2C1=O)Oc1ccc(Cl)cc1	1.46%
CC(Sc1nc2cc(Cl)ccc2s1)C(=O)Nc1ccc2c(c1)OCO2 (stereo unspecified)	1.22%
CC(C)Oc1ccccc1C(=O)NC(CO)C(=O)O (stereo unspecified)	-1.15%

Structure (SMILES)	inhibition
O=C(COC(=O)CCCSc1nc2ccccc2[nH]1)Nc1ccc(Oc2ccccc2)cc1	-1.64%
COc1cc(OC)cc(/C(N)=N/O)c1	1.41%
O=C(CCCN1CCc2[nH]c3ccc(F)cc3c2C1)c1ccc(F)cc1	-0.464%
COC(=O)c1c(NC(=O)COc2ccc(Cl)cc2Cl)sc2c1CC(C)(C)NC2(C)C	-3.8%
Cn1c(=O)[nH]c(=O)c2c1nc(NCCCn1ccnc1)n2Cc1cccc(Br)c1	1.02%
CCCn1nnnc1NCc1ccc(CC)cc1	-1.05%
O=C(COc1cc(Cl)c(Cl)cc1Cl)NCCc1ccccn1	1.96%
Nc1ncc(CN2CCCC(C(=O)Nc3ccc(-c4ccco4)cc3)C2)cn1 (stereo unspecified)	-0.194%
O=C(CC1Oc2ccccc2NC1=O)NCCCN1CCN(Cc2ccccc2)CC1 (stereo unspecified)	-0.871%
C(=C\c1ccccc1)/CSc1nnc(-c2cccnc2)n1Cc1ccco1	1.26%
CN1CCN(Cc2nc3cc(NC(=O)COc4ccc([N+](=O)[O-])cc4)ccc3n2C)CC1	-1.12%
CC1CC(=O)N(CC(=O)Nc2cccc(Cl)c2)c2ccccc2S1(=O)=O (stereo unspecified)	-0.479%
COc1cccc(/C=N/NC(=O)C(=O)N2CCCC2)c1	-1.54%
O=C1CCc2cc(S(=O)(=O)Nc3ccc(C(F)(F)F)cc3)cc3c2N1CC3	-0.849%
Cc1ccc(S(=O)(=O)N(CC(=O)N/N=C/c2ccc(F)cc2)c2cccc3cccnc23)cc1	1.31%
CCN(C(=O)COC(=O)CCC(=O)c1cccs1)C1CCCCC1	0.798%
Cc1noc(C)c1S(=O)(=O)Nc1ccc(C(=O)O)cc1	-2.83%
Clc1ccc(-c2cc(COc3ccccc3)no2)cc1Cl	2.39%
CC(=O)Nc1ccc(S(=O)(=O)NC(C)C(=O)OCCOc2ccc(F)cc2)cc1 (stereo unspecified)	-1.41%
CC(NC(=O)c1ccc(S(=O)(=O)Nc2ccccc2)cc1)c1ccc(S(N)(=O)=O)cc1 (stereo unspecified)	-0.443%
COc1ccc2[nH]c(C)c(CCN(Cc3cccs3)C(=S)Nc3ccccc3OC)c2c1	12.8% (active)
CCc1ccccc1NC(=S)Nc1cc(OC)c(NC(=O)C(C)C)cc1OC	0.622%
Cc1ccc2c(CC(=O)NCc3cccs3)coc2c1	-2.27%

Structure (SMILES)	inhibition
CC(C)CCNc1nc(N2CCCC2)c2c(c1C#N)CCN(C)C2	3.98%
CCN1C(=NCc2ccc(OC)cc2)N[C@@H](CCc2ccccc2)[C@H](C(=O)NCc2ccc(OC)cc2)[C@H]1C	0.311%
COc1ccccc1NC(=O)C(C)OC(=O)c1ccc(-n2cnnn2)cc1 (stereo unspecified)	-1.34%
COc1cccc(-c2ccc3c(c2)S(=O)(=O)c2cccc(C(=O)O)c2C3=O)c1OC	-0.479%
COc1cccc(NC(=O)CN(C)CC(=O)c2c(N)n(Cc3ccccc3)c(=O)n(C)c2=O)c1	3.19%
Cc1nc(NCc2ccccc2)c(C(N)=O)c2c1COC(C)(C)C2	-0.415%
O=C(CN1C(=O)COc2ccc(Cl)cc21)N1CCOCC1	-2.04%
O=C(c1ccc(Cl)c(S(=O)(=O)N2CCCCCC2)c1)N1CCN(c2ccc(O)cc2)CC1	0.826%
Cc1cccc(N(CC(=O)Nc2ccc(-c3nc4ccc(C)cc4s3)cc2)S(C)(=O)=O)c1	-2.81%
CN1C(=O)c2cccc3c(N)ccc(c23)C1=O	24.4% (active)
COc1ccc(CNS(=O)(=O)c2ccc(NC(=O)N3CCCCC3)cc2)cc1	0.444%
COc1ccc(N(CC(=O)NC2CCCCC2)C(=O)CNC(=O)c2ccco2)c(OC)c1	2.4%
CCOC(=O)c1ccc(NC(=S)N2CCN(c3ccccn3)CC2)cc1	0.665%
COC(=O)c1ccc(NC(=O)CSc2nncn2-c2cccnc2)cc1	-3.9%
COc1cccc(NC(=O)Nc2nnc(N3CCCCC3C)s2)c1 (stereo unspecified)	-1.07%
Cc1ccc(C(=O)CSc2nc3ccccc3c(=O)n2N)o1	-2.34%
Cc1cc(C)n(CCNC(=O)CC2C(=O)NCCN2Cc2ccc(C)o2)n1 (stereo unspecified)	-1.39%
COc1cc(S(=O)(=O)N(Cc2cccs2)C2CC2)ccc1-n1cnnn1	-0.867%
Cc1c(Cl)cccc1NC(=O)CCC(=O)N/N=C/c1ccco1	2.71%
O=C(NCC#CCSc1nnc(-c2cccc3ccccc23)o1)c1cccs1	0.904%
FC(F)(F)c1cc(-c2ccco2)nc(NCc2ccc(Cl)cc2)n1	-0.748%
COc1ccc2c(c1)c(=O)c(C(=O)c1ccc(Cl)cc1)cn2CC(=O)Nc1ccc(F)cc1	-1.48%
